Bioassay records (PubChem)
In the library only some 19% were active in any assay of this set; here they are far more common.
uPA surface inh – qHTS for Inhibitors of Cell Surface uPA Generation | cell surface uPA generation assay, qHTS | 330,000 tested, 0.31% active | Potency, µM (doses to about 38.3 µM), for inactives: at the top dose activity change, negative = inhibition, actives largely listed as inhibitors; active means well fitted inhibition curve with a large enough effect; inconclusive means small, poorly fitted or top-dose-only effect; inactive means no such curve, though single readings can be large or run the other way; tested in mouse RAW 264.7 cells; further: potency means the concentration at half of the fitted maximal effect; nearly all actives have a fitted effect of over 55% in size
IL-1B inflam inh – qHTS for Inhibitors of Inflammasome Signaling: IL-1-beta AlphaLISA Primary Screen; activity change, % at 57.5 µM; 360,000 tested, 4.7% active; THP-1 LPS/ATP IL-1B secretion, AlphaLISA, 16 h; hits give low values; in the data active means activity change below about -50%; inconclusive means mostly about -30% to -49%
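Secreted IL-1B measured by AlphaLISA bead assay after 16 h compound exposure of THP-1 cells; compounds (final up to 57.5 uM) added 1 h before LPS (250 ng/mL) and ATP (1.25 mM) stimulation; lower signal means less secretion.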
HT1080 IDH1KD tx – qHTS for induction of synthetic lethality in tumor cells producing 2HG: qHTS for the HT-1080-IDH1KD cell line | HT-1080 IDH1 knockdown viability, ATP luminescence, 48 h | Potency, µM (top dose mostly 46.1 µM), inactives show at the highest dose activity, negative = toxicity, usual class: cytotoxic | 360,000 tested, 2% active | AID 686971, 2013;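 further: potency means the concentration at half of the fitted maximal effect; 0% = DMSO wells and -100% = cell-free medium wells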
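Viability of IDH1-knockdown HT-1080 fibrosarcoma cells was assessed by CellTiter-Glo after 48 h at 37 °C with titrated compound; concentration-effect curves were classified by fit quality and response size.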
HT1080NT lethal – qHTS for induction of synthetic lethality in tumor cells producing 2HG: qHTS for the HT-1080-NT fibrosarcoma cell line; HT-1080-NT fibrosarcoma viability, CellTiter-Glo ATP luminescence, 48 h; Potency, µM (top dose mostly 46.1 µM), without a hit: at the highest dose activity, negative = less viability, most hits filed as cytotoxic; 360,000 tested, 1.6% active;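 further: NT is the 2HG producing partner of a matched IDH1 knockdown line; potency means the concentration at half of the fitted maximal effect; 0% = DMSO-treated cells and -100% = media-only wells without cells; nearly all actives have a fitted effect of over 55% in size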
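Luminescent CellTiter-Glo readout after 48 hours of compound exposure at 37 degrees C defined viability of HT-1080-NT cells. Activity was normalized to DMSO wells and cell-free media wells; concentration-response curves were fitted and assigned curve classes.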
TDP1 cell CPT – qHTS for Inhibitors of human tyrosyl-DNA phosphodiesterase 1 (TDP1): qHTS in cells in presence of CPT; chicken DT40 Tdp1-/-;hTDP1 cells + 20 nM CPT, ATP luminescence, 48 h; Potency, µM (titrated, usually from 46.2 µM), for inactives: top-dose activity change, negative = growth inhibition, actives largely listed as inhibitors; 420,000 tested, 12% active; further: potency means the concentration at half of the fitted maximal effect; nearly all actives have a fitted effect of over 55% in size
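Cell growth measured by CellTiter-Glo luminescence after a minimum 48 h, 37 C compound exposure with 20 nM CPT in Tdp1-knockout DT40 cells stably expressing hTDP1, seeded 400/well; qHTS titration format.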
TDP1 cell noCPT – qHTS for Inhibitors of human tyrosyl-DNA phosphodiesterase 1 (TDP1): qHTS in cells in absence of CPT | DT40 Tdp1-/- hTDP1 cells, no CPT, ATP luminescence, 48 h | Potency, µM (titrated, usually from 46.2 µM), inactives show at the top dose activity change, negative = growth inhibition, usual class: inhibitors | 420,000 tested, 15% active | AID 686978, 2013; further: potency means the concentration at half of the fitted maximal effect; nearly all actives have a fitted effect of over 55% in size
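Growth of hTDP1-complemented DT40 Tdp1-knockout cells is measured by ATP luminescence after at least 48 hr compound exposure at 37 °C, with DMSO substituting for the 20 nM CPT used in the parallel screen.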
An asterisk follows results filed as active. Unless noted, the call rests on the fitted dose curve; in most records, active means well fitted curve in the direction sought with a large enough effect; inconclusive means small, poorly fitted or top-dose-only effect, or another doubt; inactive means no such curve, though single readings can be large; an effect the other way counts as inactive or inconclusive. Unless noted, on the % scale 0 is the no-effect control and ±100 the full control effect.

For COc1ccc2nc(C)cc(Nc3ccccc3OC)c2c1 the results were IL-1B inflam inh 27, HT1080 IDH1KD tx -10%, HT1080NT lethal -5%, TDP1 cell CPT inconclusive and TDP1 cell noCPT inconclusive.
Screening O=C(Nc1ccccc1Br)C1CC(=O)N(c2ccc3c4c(cccc24)CC3)C1 (configuration not stated) returned uPA surface inh -14%, IL-1B inflam inh inconclusive, HT1080 IDH1KD tx inconclusive, HT1080NT lethal inconclusive, TDP1 cell CPT 23µM* and TDP1 cell noCPT 21µM*.
COC(=O)/C=C/C(=O)Nc1cccnc1 was read as uPA surface inh -11%, IL-1B inflam inh -5, HT1080 IDH1KD tx -2%, HT1080NT lethal -2%, TDP1 cell CPT 16µM* and TDP1 cell noCPT inconclusive.
CCOC(=O)c1cnc(Nc2nc3ccccc3o2)nc1C was read as IL-1B inflam inh -12, HT1080 IDH1KD tx 3.5µM*, HT1080NT lethal 2.8µM*, TDP1 cell CPT 3.2µM* and TDP1 cell noCPT 3.2µM*.
Screening CC(C)Oc1ccc(C(=O)N(Cc2ccc(N(C)C)cc2)C2CCS(=O)(=O)C2)cc1 (configuration not stated) returned TDP1 cell CPT -4% and TDP1 cell noCPT -26%.
For O=C(NCc1ccncc1)c1cnn(-c2nccc(-c3cc4ccccc4o3)n2)c1C1CC1 the results were TDP1 cell CPT inconclusive and TDP1 cell noCPT -28%.
For CCC(CC)C(=O)N(C)c1c(C)nc2c(OCc3ccc(C#N)cc3)cccn12 the results were IL-1B inflam inh -71*, HT1080 IDH1KD tx 0%, HT1080NT lethal 9%, TDP1 cell CPT inconclusive and TDP1 cell noCPT 18µM*.
CCc1ccc(/C=N/NC(=O)c2cc(-c3cccc([N+](=O)[O-])c3)n[nH]2)cc1 was read as uPA surface inh -20%, IL-1B inflam inh 16, HT1080 IDH1KD tx 6.5µM*, HT1080NT lethal 7.3µM*, TDP1 cell CPT 3.7µM* and TDP1 cell noCPT 2.9µM*.
CC(=O)N(Cc1ccc(F)cc1)Cc1nc2ccccc2c(=O)[nH]1 was read as uPA surface inh 1%, IL-1B inflam inh 33, HT1080 IDH1KD tx 5%, HT1080NT lethal -9%, TDP1 cell CPT inconclusive and TDP1 cell noCPT inconclusive.
O=C1CN(C(=O)c2ccccc2F)C(c2ccccc2)c2cc(Cl)ccc2N1 (configuration not stated) was read as uPA surface inh -2%, IL-1B inflam inh 1, HT1080 IDH1KD tx 2%, HT1080NT lethal -2%, TDP1 cell CPT -23% and TDP1 cell noCPT -28%.
`COc1cc(NC(=O)CN2C(=O)CSc3ccc(S(=O)(=O)N4CCCC4)cc32)cc(OC)c1` gave uPA surface inh 11%, IL-1B inflam inh -13, HT1080 IDH1KD tx -6%, HT1080NT lethal -3%, TDP1 cell CPT inconclusive and TDP1 cell noCPT inconclusive.
COc1ccc(-c2nc(C#N)c(N3CCCCCC3)o2)cc1OC was read as uPA surface inh 3%, IL-1B inflam inh -30, HT1080 IDH1KD tx -4%, HT1080NT lethal -3%, TDP1 cell CPT 15µM* and TDP1 cell noCPT 11µM*.
O=S(=O)(N/N=C\c1ccc(-c2ccccc2Cl)o1)c1ccccc1 was read as uPA surface inh 0%, IL-1B inflam inh -16, HT1080 IDH1KD tx inconclusive, HT1080NT lethal 14%, TDP1 cell CPT 11µM* and TDP1 cell noCPT 11µM*.
`COc1cc(/C=C/c2nc3ccccc3c(=O)[nH]2)cc(Cl)c1O` gave uPA surface inh -7%, IL-1B inflam inh -1, HT1080 IDH1KD tx 7%, HT1080NT lethal 6%, TDP1 cell CPT 1% and TDP1 cell noCPT -7%.
`Cn1cnc(S(=O)(=O)N2CCC(C(=O)N3CCN(c4ccc(Cl)cc4)CC3)CC2)c1` gave TDP1 cell CPT inconclusive and TDP1 cell noCPT -25%.
For CCCn1c(C(O)c2cccc(OC)c2)nc2ccccc21 (configuration not stated) the results were uPA surface inh 0%, IL-1B inflam inh -5, HT1080 IDH1KD tx -7%, HT1080NT lethal -7%, TDP1 cell CPT -23% and TDP1 cell noCPT -29%.
`Cc1ccc(N=Cc2ccc[nH]2)c(O)c1` gave IL-1B inflam inh 0, HT1080 IDH1KD tx -27%, HT1080NT lethal -17%, TDP1 cell CPT 21µM* and TDP1 cell noCPT inconclusive.
`Cc1ccc2c(c1)C(=O)C(=O)N2CCOc1ccccc1` gave uPA surface inh -2%, IL-1B inflam inh -2, HT1080 IDH1KD tx 21µM*, HT1080NT lethal 7.3µM*, TDP1 cell CPT 0.58µM* and TDP1 cell noCPT 0.73µM*.
Screening CCOC(=O)c1c(NC(=O)CN2C(=O)NC3(CCCCC3C)C2=O)sc(C(=O)N(C)C)c1C (configuration not stated) returned uPA surface inh -6%, IL-1B inflam inh -4, HT1080 IDH1KD tx -12%, HT1080NT lethal -4%, TDP1 cell CPT 5% and TDP1 cell noCPT 8%.
NC1=NC(=Nc2cccc(S(=O)(=O)N3CCOCC3)c2)c2ccccc21 was read as uPA surface inh -4%, IL-1B inflam inh -60*, HT1080 IDH1KD tx -27%, HT1080NT lethal -22%, TDP1 cell CPT inconclusive and TDP1 cell noCPT -29%.
OC(CNCc1ccccc1F)(c1ccc(F)cc1)c1ccc(F)cc1 was read as uPA surface inh -4%, IL-1B inflam inh -80*, HT1080 IDH1KD tx -27%, HT1080NT lethal -25%, TDP1 cell CPT -20% and TDP1 cell noCPT inconclusive.
Screening NC(=O)c1ccc2c(=O)n3c(-c4cc(Cl)c(N)c(Cl)c4)csc3nc2c1 returned uPA surface inh 5µM*, IL-1B inflam inh -23, HT1080 IDH1KD tx inconclusive, HT1080NT lethal inconclusive, TDP1 cell CPT 16µM* and TDP1 cell noCPT 18µM*.
`CCOC(=O)c1cccc(NC(=O)Nc2ccc3c(c2)N(C)C(=O)c2ccccc2S3)c1` gave TDP1 cell CPT 21µM* and TDP1 cell noCPT inconclusive.
